A selection: hits, their analogues and other compounds. The true share with any hit is near 0.74%.
Mtb bLac sens: beta-lactam sensitization of Mtb H37Rv. M. tuberculosis H37Rv growth with meropenem, percent inhibition. inhibition, % at 25 µM. actives 0.27% (n = 330,000); call rule not given here;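 note: growth measured after seven days incubation then overnight dye step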
MazEF act: MazEF (E. coli) toxin RNase activation; FAM/BHQ RNA-DNA oligo cleavage fluorescence, 5 h; activation, % at 20 µM; actives 0.32% (n = 350,000); AID 504720; in the data active = activation above about 50%
Mtb UGM inh: Mtb UDP-galactopyranose mutase inhibition; P9WIQ1; purified UGM, fluorescence polarization probe displacement; inhibition, % at 10 µM; actives 0.06% (n = 320,000); AID 504406; in the data active = inhibition above about 10%, passing the limit was not always enough; inconclusive = no clear call, values can overlap the other calls
FadD28 binding: inhibitors of Mycobacterium tuberculosis FadD28 bisubstrate binding. AID 588549. actives 0.22% (n = 360,000). FadD28 bisubstrate probe binding, fluorescence polarization. inhibition, % at 12.5 µM; in the data active = inhibition above about 8.5%, passing the limit was not always enough; inconclusive = no clear call, values can overlap the other calls
Vc quorum ag: induces V. cholerae light production without autoinducers; V. cholerae BH1578 lux reporter, luminescence, 6 h; activation, % at 18.7 µM; actives 0.16% (n = 350,000); in the data active = activation mostly above about 9.7%, no sharp cut-off; inconclusive = no clear call, values can overlap the other calls; inactive = mostly below about 3.7%
Rv3671c inh: Rv3671c (M. tuberculosis) protease inhibition; P9WHR9; inhibition, % at 5.96 µM; actives 0.048% (n = 320,000); in the data active = inhibition above about 38%;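 note: extracellular domain of Rv3671c used as enzyme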
Target sequence (P9WHR9 whole entry, looked up, the tested form may be a part): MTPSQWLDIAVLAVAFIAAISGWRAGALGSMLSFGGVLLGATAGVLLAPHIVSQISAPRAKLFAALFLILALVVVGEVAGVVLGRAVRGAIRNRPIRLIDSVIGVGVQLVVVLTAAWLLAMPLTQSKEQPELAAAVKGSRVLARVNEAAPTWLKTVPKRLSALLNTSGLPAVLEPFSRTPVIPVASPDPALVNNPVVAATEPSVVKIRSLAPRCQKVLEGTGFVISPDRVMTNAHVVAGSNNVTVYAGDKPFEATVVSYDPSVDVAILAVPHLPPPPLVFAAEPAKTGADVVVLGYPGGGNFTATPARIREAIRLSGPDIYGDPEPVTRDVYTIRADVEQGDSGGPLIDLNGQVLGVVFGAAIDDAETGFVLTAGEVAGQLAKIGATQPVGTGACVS
Hits are given with their value; 0 = inactive; ? = inconclusive; - = not tested or not shown; + = active, no number.

SMILES | Mtb bLac sens | MazEF act | Mtb UGM inh | FadD28 binding | Vc quorum ag | Rv3671c inh
Cc1cccc(NC(=O)Cn2c(=O)n(CCC(=O)NC3CCCC3)c(=O)c3ccccc32)c1 | 0 | 83.6 | 0 | 0 | 0 | 0
O=C(COC(=O)COc1cccc(Br)c1)NCc1ccc2c(c1)OCO2 | 0 | 0 | 11 | 0 | 0 | 0
Cc1cc(C(=O)NCc2ccccc2F)c2ccccc2n1 | 0 | 0 | 0 | 0 | 0 | 0
O=C1OCC(c2ccccc2)=C1c1ccc(S(=O)(=O)N2CCOCC2)s1 | 0 | 0 | 0 | 0 | 17 | 0
O=C1C(=Cc2ccc(Br)o2)C(=O)c2ccccc21 | 0 | 0 | 0 | 40.8 | 0 | 0
O=c1ccc2[n+]([O-])c3ccc(O)cc3oc-2c1 | - | 0 | - | 98.1 | 0 | -
COc1ccc(C(CNC(=O)C2CCN(S(=O)(=O)c3ccc(F)cc3)CC2)N(C)C)cc1 (stereo not given) | 0 | + | 0 | - | 0 | 0
CCOc1ccc2[nH]c(=O)c(CN(Cc3nnnn3Cc3ccco3)C3CCCCC3)cc2c1 | 0 | 0 | 0 | 0 | 0 | 0
O=C(Cc1ccc(Br)cc1)N1CCOCC1 | 0 | 0 | 0 | 0 | 0 | 0
O=C(O)CCNc1cc(N2CCN(C(=O)c3ccco3)CC2)c2noc3c2c1C(=O)c1ccccc1-3 | 0 | 0 | 0 | 22 | 0 | 0
COc1ccc(-c2cc(=O)oc3c(C)c(OC(C)C(=O)Nc4ccc(CN5CCOCC5)cc4)ccc23)cc1 (stereo not given) | 0 | 0 | 0 | 0 | 0 | 0
CCc1cc2cc3c(cc2nc1SCC(=O)Nc1nccs1)OCO3 | 0 | 56 | 0 | 0 | 0 | 0
N#C/C(=C\c1ccc([N+](=O)[O-])cc1)c1nc(C2CC2)cs1 | 0 | 338 | 0 | 0 | 0 | 0
COc1ccc(-c2csc(/C(C#N)=C\c3ccc(O)c([N+](=O)[O-])c3)n2)cc1OC | 0 | 0 | 0 | 9.5 | 0 | 0
COc1ccc(-c2csc(C(O)c3ccccc3)n2)cn1 (stereo not given) | - | - | - | 0 | 0 | -
O=C(CSc1nc(-c2ccccc2)nc2ccccc12)Nc1nccs1 | 0 | 136 | 0 | 0 | 0 | 0
CCc1cc2c3c(c1)C1(C(=O)N3C(C)(C)C=C2C)C(C#N)=C(N)Oc2[nH]c(=O)[nH]c(=O)c21 (stereo not given) | 0 | 0 | 0 | 0 | 0 | 0
COC(=O)c1ccc(CNC(=O)C(C)N=C2NS(=O)(=O)c3ccccc32)cc1 (stereo not given) | - | 0 | - | 0 | 0 | -
CC(=O)Nc1cccc(-c2ccnc3c2CC(C(=O)NCc2ccco2)O3)c1 (stereo not given) | - | - | - | 0 | 0 | -
O=C(O)c1cc(NN=C2c3ccccc3-c3ccccc32)ccc1Cl | 0 | 0 | 0 | 14.8 | 0 | 0
O=C(Nc1c(-c2ccccc2)[nH][nH]c1=O)c1ccc(Br)cc1 | - | - | - | 0 | - | -
COc1ccc(Br)cc1/C=N/Nc1cccc(C(=O)O)c1 | 0 | 0 | 0 | 0 | 0 | 0
O=C(NCc1cnc2ccccn12)C1CCC(=O)N(Cc2cccc(F)c2)C1 (stereo not given) | 0 | 0 | 0 | 0 | 0 | 0
COc1cc(F)ccc1-c1cc(C(=O)NCc2ccc(C(F)(F)F)cc2)[nH]n1 | - | - | - | 0 | 0 | -
CCNC(=S)NCCN1CCCCC1 | 0 | 123.0 | 0 | 0 | 0 | 0
SMILES | Mtb bLac sens | MazEF act | Mtb UGM inh | FadD28 binding | Vc quorum ag | Rv3671c inh
COC1C(OC(=O)c2ccc(C)[nH]2)C(O)C(Oc2ccc3c(O)c(NC(=O)c4ccc(O)c(CC=C(C)C)c4)c(=O)oc3c2Cl)OC1(C)C (stereo not given) | 0 | 55 | 0 | 20 | 0 | 0
Cn1nc([N+](=O)[O-])c(C(C#N)c2nc3ccccc3n2C)c(Cl)c1=O (stereo not given) | 0 | 0 | 0 | 12 | 0 | 0
CCOC(=O)/C(C#N)=N\Nc1cc(Cl)ccc1OC | 0 | 325.8 | 0 | 0 | 0 | 0
O=C(Cn1c(=O)oc2ccccc21)Nc1cccc(Cl)c1 | 0 | 0 | 0 | 10.6 | 0 | 0
O=C(CNc1cccc2ccccc12)N/N=C/c1ccc(C(=O)O)cc1 | 0 | 0 | 0 | 38 | 0 | 0
CN(C)C(CNC(=O)C1CCN(S(=O)(=O)c2ccc(Cl)cc2)CC1)c1ccccc1 (stereo not given) | 0 | 0 | 0 | 0 | 0 | 0
Cc1ccc(NC(=O)CN2C(=O)N/C(=C/c3cc(C)n(-c4cccc(C(=O)O)c4)c3C)C2=O)cc1 | - | 0 | - | 48.6 | 0 | -
CCOc1ccc(N2CC(C(=O)Nc3ccc(S(=O)(=O)Nc4ncccn4)cc3)CC2=O)cc1 (stereo not given) | 0 | 0 | 0 | 0 | 0 | 0
CCCCCCCCCCCCCCCC[N+](C)(C)C | 0 | 0 | 0 | 23.9 | 0 | 0
CC1(C)OC(c2ccccc2)=C/C(=C/C=C2C(=O)NC(=S)NC2=O)O1 | 0 | + | 0 | - | - | 0
